ChEMBL document CHEMBL2218924, “A broad activity screen in support of a chemogenomic map for kinase signalling research and drug discovery” (Biochem J, 2013)

Tests used:
[1] = biological target: Protein kinase C alpha type (Homo sapiens) (UniProt P17252); conditions: at 1 µM
[2] = biological target: Protein kinase C alpha type (Homo sapiens) (UniProt P17252); conditions: at 10 µM
[3] = biological target: Protein kinase C beta type (Homo sapiens) (UniProt P05771); conditions: at 1 µM
[4] = biological target: Protein kinase C beta type (Homo sapiens) (UniProt P05771); conditions: at 10 µM
[5] = biological target: Protein kinase C beta type (Homo sapiens) (UniProt P05771); conditions: at 1 µM; remark: listed apart in the source
[6] = biological target: Protein kinase C beta type (Homo sapiens) (UniProt P05771); conditions: at 10 µM; remark: listed apart in the source
[7] = biological target: Protein kinase C gamma type (Homo sapiens) (UniProt P05129); conditions: at 1 µM
[8] = biological target: Protein kinase C gamma type (Homo sapiens) (UniProt P05129); conditions: at 10 µM
[9] = biological target: Protein kinase C delta type (Homo sapiens) (UniProt Q05655); conditions: at 1 µM
[10] = biological target: Protein kinase C delta type (Homo sapiens) (UniProt Q05655); conditions: at 10 µM

Sequence of Protein kinase C beta type (Homo sapiens) (P05771 2-671 limits assumed): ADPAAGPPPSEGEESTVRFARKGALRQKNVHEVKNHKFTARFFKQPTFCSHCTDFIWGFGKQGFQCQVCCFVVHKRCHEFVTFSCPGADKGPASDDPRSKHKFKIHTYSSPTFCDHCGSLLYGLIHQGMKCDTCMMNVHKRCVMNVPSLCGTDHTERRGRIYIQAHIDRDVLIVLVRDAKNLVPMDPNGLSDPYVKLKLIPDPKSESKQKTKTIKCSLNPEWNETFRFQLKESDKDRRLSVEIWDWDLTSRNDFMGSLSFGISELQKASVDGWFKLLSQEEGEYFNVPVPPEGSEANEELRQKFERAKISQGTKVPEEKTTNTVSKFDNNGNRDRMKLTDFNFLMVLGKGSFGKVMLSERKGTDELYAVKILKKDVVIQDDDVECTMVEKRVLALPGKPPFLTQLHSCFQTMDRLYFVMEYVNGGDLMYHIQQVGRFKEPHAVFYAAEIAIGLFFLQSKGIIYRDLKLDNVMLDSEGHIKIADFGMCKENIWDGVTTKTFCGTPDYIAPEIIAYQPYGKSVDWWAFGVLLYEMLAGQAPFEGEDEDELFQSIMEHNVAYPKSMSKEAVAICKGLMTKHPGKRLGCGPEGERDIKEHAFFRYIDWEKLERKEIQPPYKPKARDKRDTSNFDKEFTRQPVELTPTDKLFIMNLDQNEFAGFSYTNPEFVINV
Sequence of Protein kinase C delta type (Homo sapiens) (Q05655 whole entry, looked up): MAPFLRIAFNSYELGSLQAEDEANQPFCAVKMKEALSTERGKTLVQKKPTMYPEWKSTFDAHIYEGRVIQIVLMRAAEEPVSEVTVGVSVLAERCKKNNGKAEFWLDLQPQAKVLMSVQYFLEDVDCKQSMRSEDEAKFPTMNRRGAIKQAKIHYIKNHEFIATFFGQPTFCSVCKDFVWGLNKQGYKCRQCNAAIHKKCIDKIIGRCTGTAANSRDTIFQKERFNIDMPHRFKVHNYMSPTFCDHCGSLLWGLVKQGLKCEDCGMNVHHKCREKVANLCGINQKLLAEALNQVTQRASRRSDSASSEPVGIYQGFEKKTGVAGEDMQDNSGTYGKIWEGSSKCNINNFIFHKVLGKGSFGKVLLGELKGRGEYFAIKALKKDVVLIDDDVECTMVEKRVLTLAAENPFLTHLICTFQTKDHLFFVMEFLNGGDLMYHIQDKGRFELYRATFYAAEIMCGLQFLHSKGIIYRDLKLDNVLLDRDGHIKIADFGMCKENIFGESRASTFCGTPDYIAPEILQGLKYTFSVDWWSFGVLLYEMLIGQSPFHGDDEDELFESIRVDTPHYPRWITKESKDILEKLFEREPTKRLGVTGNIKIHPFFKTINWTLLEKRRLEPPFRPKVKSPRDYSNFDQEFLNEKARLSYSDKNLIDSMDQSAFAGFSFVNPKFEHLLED

Row | SMILES | residual activity [1] | residual activity [2] | residual activity [3] | residual activity [4] | residual activity [5] | residual activity [6] | residual activity [7] | residual activity [8] | residual activity [9] | residual activity [10]
1 | Nc1n[nH]c2nnc(-c3c(-c4ccccc4)nn4ccccc34)cc12 | 97% | 91% | 99% | 96% | 102% | 93% | 98% | 98% | 22% | 4%
2 | Cn1nc2c3c(cccc31)C(=O)c1ccccc1-2 | 101% | 97% | 107% | 104% | 109% | 103% | 90% | 101% | 104% | 108%
3 | CC(C)n1cnc2/c(=N/c3cccc(Cl)c3)nc(NCCO)[nH]c21 | 101% | 63% | 104% | 89% | 101% | 100% | 99% | 70% | 96% | 82%
4 | Ic1cccc(CSc2nnc(-c3ccncc3)o2)c1 | 96% | 95% | 107% | 102% | 95% | 92% | 97% | 104% | 100% | 101%
5 | Oc1ccc(-c2nc(-c3ccc(F)cc3)c(-c3ccncc3)[nH]2)cc1 | 112% | 92% | 124% | 85% | 110% | 81% | 106% | 103% | 98% | 90%
6 | O=C1NC(=O)/C(=C\c2ccc3nccnc3c2)S1 | 108% | 88% | 124% | 121% | 101% | 100% | 109% | 83% | 99% | 81%
7 | CO[C@H]1C[C@@H]2CC[C@@H](C)[C@@](O)(O2)C(=O)C(=O)N2CCCC[C@H]2C(=O)O[C@H]([C@H](C)C[C@@H]2CC[C@@H](O)[C@H](OC)C2)CC(=O)[C@H](C)/C=C(\C)[C@@H](O)[C@@H](OC)C(=O)[C@H](C)C[C@H](C)/C=C/C=C/C=C/1C | 99% | 99% | 107% | 106% | 105% | 103% | 105% | 98% | 98% | 99%
8 | Cc1ccc(NC2=CC(=O)c3sc(C)nc3C2=O)cc1 | 106% | 105% | 98% | 88% | 112% | 101% | 102% | 108% | 103% | 102%
9 | CC#CC(=O)Nc1cc2c(Nc3ccc(F)c(Cl)c3)ncnc2cn1 | 103% | 96% | 113% | 103% | 101% | 101% | 109% | 105% | 94% | 102%
10 | O=c1c2ccccc2[nH]c(=S)n1CCN1CCC(=C(c2ccc(F)cc2)c2ccc(F)cc2)CC1 | 108% | 105% | 109% | 109% | 101% | 104% | 116% | 117% | 101% | 97%
11 | c1ccc2c(-c3ccncc3)c[nH]c2c1 | 98% | 80% | 105% | 64% | 98% | 65% | 106% | 86% | 63% | 23%
12 | O=C(O)c1ccc2c3c1cccc3c(=O)n1c3ccccc3nc21 | 99% | 98% | 125% | 113% | 115% | 100% | 94% | 74% | 100% | 107%
13 | O=C1NC(=O)c2cc(Nc3ccc(F)cc3)c(Nc3ccc(F)cc3)cc21 | 104% | 101% | 107% | 86% | 93% | 103% | 111% | 98% | 97% | 105%
14 | Oc1c2ccccc2c2c3c(cccc13)N=N2 | 98% | 73% | 102% | 104% | 108% | 102% | 73% | 30% | 99% | 71%
15 | O=c1cc(-c2cccc3c2Sc2ccccc2S3)oc(N2CCOCC2)c1 | 95% | 86% | 102% | 100% | 104% | 101% | 99% | 95% | 100% | 104%
16 | CC(=O)O/N=C1\C(=C2\C(=O)Nc3cc(Br)ccc32)Nc2ccccc21 | 105% | 101% | 122% | 122% | 105% | 94% | 97% | 109% | 98% | 108%
17 | O=Nc1c(-c2c(O)[nH]c3ccccc23)[nH]c2ccccc12 | 93% | 86% | 93% | 94% | 95% | 102% | 92% | 73% | 85% | 80%
18 | Cc1nc2cc3nc(-c4cccs4)cnc3cc2n1C | 111% | 96% | 107% | 105% | 99% | 99% | 110% | 104% | 98% | 106%
19 | CO[C@H]1[C@@H](OC)C[C@H](C)[C@@H](OC)C2=CC(=O)C=C(NC(=O)/C(C)=C/C=C/[C@H](OC)[C@@H](OC(N)=O)/C(C)=C/[C@@H]1C)C2=O | 110% | 107% | 106% | 121% | 92% | 97% | 111% | 99% | 107% | 107%
20 | NC(=O)c1ccc2[nH]c(-c3ccc(Oc4ccc(Cl)cc4)cc3)nc2c1 | 99% | 90% | 111% | 93% | 95% | 100% | 90% | 108% | 104% | 107%

Row | SMILES | residual activity [1] | residual activity [2] | residual activity [3] | residual activity [4] | residual activity [5] | residual activity [6] | residual activity [7] | residual activity [8] | residual activity [9] | residual activity [10]
21 | CC[n+]1c(/C=C/N(C)c2ccccc2)n(-c2ccccc2)c2ccc(-c3nc4ccccc4s3)cc21 | 112% | 103% | 103% | 97% | 96% | 92% | 115% | 110% | 100% | 102%
22 | Cn1cnc2cc3c(Nc4cccc(Br)c4)ncnc3cc21 | 101% | 98% | 109% | 85% | 100% | 95% | 103% | 99% | 97% | 100%
23 | CNc1cc2c(Nc3cccc(Br)c3)ncnc2cn1 | 106% | 95% | 118% | 105% | 104% | 103% | 109% | 94% | 104% | 105%
24 | Oc1n[nH]c2nnc(-c3c(-c4ccccc4)nn4ccccc34)cc12 | 102% | 92% | 94% | 98% | 103% | 97% | 96% | 103% | 99% | 95%
25 | C[C@@H](N)[C@H]1CC[C@H](C(=O)Nc2ccncc2)CC1 | 94% | 84% | 101% | 87% | 81% | 34% | 97% | 96% | 48% | 12%
26 | CCN(CC)CCCCN1c2ccccc2Oc2ccc(Cl)cc21 | 112% | 107% | 105% | 98% | 103% | 95% | 117% | 108% | 107% | 111%
27 | CCOc1cc2ncnc(Nc3cccc(Br)c3)c2cc1OCC | 107% | 97% | 87% | 97% | 100% | 103% | 108% | 112% | 106% | 104%
28 | Cc1cc2ncc(-c3ccccc3)nc2cc1C | 106% | 109% | 125% | 131% | 100% | 107% | 106% | 105% | 103% | 85%
29 | O=C(Nc1cccc(Nc2nccc(Nc3cccc(C(F)(F)F)c3)n2)c1)C1CC1 | 95% | 66% | 110% | 107% | 99% | 102% | 98% | 90% | 100% | 106%
30 | O=C1NC(=O)c2c1c1c3ccccc3[nH]c1c1[nH]c3cc(Br)ccc3c21 | 102% | 103% | 108% | 95% | 104% | 95% | 99% | 100% | 97% | 102%
31 | COc1cc2ncnc(Nc3ccc(Oc4ccccc4)cc3)c2cc1OC | 91% | 96% | 120% | 126% | 104% | 104% | 105% | 97% | 103% | 107%
32 | CO[C@@H]1[C@H](N(C)C(=O)c2ccccc2)C[C@H]2O[C@]1(C)n1c3ccccc3c3c4c(c5c6ccccc6n2c5c31)C(=O)NC4 | 36% | 14% | 66% | 14% | 61% | 45% | 15% | 6% | 21% | 9%
33 | CCC(=O)Nc1ccc2ncnc(Nc3cccc(Br)c3)c2c1 | 100% | 91% | 117% | 99% | 108% | 104% | 109% | 100% | 101% | 113%
34 | O=C(Nc1cccc(Nc2cc(Nc3cccc(C(F)(F)F)c3)ncn2)c1)C1CC1 | 102% | 101% | 105% | 104% | 98% | 97% | 112% | 106% | 93% | 94%
35 | O=C1Nc2cc(Br)ccc2/C1=C1/Nc2ccccc2/C1=N\O | 98% | 104% | 100% | 101% | 102% | 95% | 101% | 107% | 112% | 118%
36 | Cc1cncc2cccc(S(=O)(=O)N3CCCN(C(=O)CN)C[C@H]3C)c12 | 99% | 85% | 82% | 31% | 95% | 51% |  |  | 7% | 3%
37 | COc1ccc(CNc2nc(N(CCO)CCO)nc3c2ncn3C(C)C)cc1 | 34% | 13% | 87% | 86% | 87% | 79% | 97% | 86% | 60% | 27%
38 | COc1cc2ncnc(Nc3ccc(O)c(Br)c3)c2cc1OC | 107% | 109% | 97% | 83% | 94% | 97% | 102% | 100% | 100% | 81%
39 | N#Cc1cnc2cnc(NCc3cccnc3)cc2c1Nc1ccc(F)c(Cl)c1 | 98% | 55% | 18% | 18% |  |  |  |  | 61% | 24%
40 | CCN(CC)C(=O)c1ccc(Nc2nc(OCC3CCCCC3)c3nc[nH]c3n2)cc1 | 95% | 58% |  |  |  |  | 46% | 13% | 78% | 26%
